# Laboratory results from PubChem BioAssay (EPA / NIEHS).
# Results filed as inconclusive are left out. Activity calls are given as the source filed them. The calls were made as follows, unless noted: active = hit-call score of the fitted dose curve at least 0.9, where 1 is the maximum; inactive = score below 0.9.
# What was measured:
# [1] = BSK_BT_PBMCCytotoxicity: PBMC Cytotoxicity Assessment in the BioMAP Diversity Plus: BT Assay (AID 2284225); settings: primary human B cells with PBMC;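 also: PBMC viability measured by Alamar Blue dye reduction fluorescence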
# Summary of the method: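 75,000 cells/well; cpd 1 h → SEB + TSST-1 (20 ng/mL final each) → 90 h → Alamar Blue 6 h → fluor. 546/580 nm. DMSO = neg. control/baseline.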
# [2] = read-out: Secreted IgG (sIgG), gene 3500; test: BSK_BT_sIgG: BioMAP Diversity Plus: BT Assay for Secreted IgG (sIgG) Biomarker Activity (AID 2284226); settings: primary human B cells with PBMC
# Summary of the method: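 Secreted IgG from a human primary B cell–PBMC co-culture was measured by ELISA 24 hours after dosing, with DMSO defining baseline activity.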
# [3] = BSK_BT_Bcell_Proliferation: Viability Assessment in the BioMAP Diversity Plus: BT Assay for B cell Proliferation (AID 2284227); settings: primary human B cells with PBMC
# Summary of the method: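 Human B cell/PBMC co-culture; test chemical added; 72 h; TCA fix (10%), 0.1% SRB stain, A560 for total protein as a proliferation read-out; positive-direction fit vs DMSO baseline.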
# [4] = read-out: Interleukin 6 (IL6), IL6 (gene 3569); test: BSK_BT_xIL6: BioMAP Diversity Plus: BT Assay for Interleukin 6 (IL6) Biomarker Activity (AID 2284228); settings: primary human B cells with PBMC
# Summary of the method: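 IL-6 secretion measured (Luminex xMAP) in human primary B cell + PBMC co-culture at 24 h of chemical exposure; DMSO served as negative control and activity baseline, with curves fitted for increase.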
# [5] = read-out: Interleukin 17A (IL17A), IL17A (gene 3605); test: BSK_BT_xIL17A: BioMAP Diversity Plus: BT Assay for Interleukin 17A (IL17A) Biomarker Activity (AID 2284229); settings: primary human B cells with PBMC
# Summary of the method: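 Human primary B cells plus PBMC, treated 24 h with chemicals; supernatant IL-17A quantified on Luminex xMAP beads. Gain of signal over DMSO control scored as activity.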
# [6] = read-out: Tumor necrosis factor (Homo sapiens) (UniProt P01375); test: BSK_BT_xTNFa: BioMAP Diversity Plus: BT Assay for Tumor necrosis factor alpha (TNF-alpha) Biomarker Activity (AID 2284230); settings: primary human B cells with PBMC
# Summary of the method: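 Read-out: Luminex xMAP quantitation of secreted TNF-alpha from a B cell/PBMC co-culture 24 h after compound addition. Signal analysed relative to DMSO vehicle, positive fitting direction.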
# [7] = read-out: Vascular cell adhesion molecule 1 (VCAM1), VCAM1 (gene 7412); test: BSK_MyoF_VCAM1: BioMAP Diversity Plus: MyoF Assay for Vascular cell adhesion molecule 1 (VCAM1) Biomarker Activity (AID 2284231); settings: primary human lung fibroblasts
# Summary of the method: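 VCAM-1 levels, lung fibroblasts, ELISA, 24 h exposure, increase scored relative to DMSO.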
# [8] = CCTE_Mundy_HCI_Cortical_Synap_Neur_Matur_NeuriteLength: CCTE's Synaptogenesis and Neurite Maturation Assay in rat cortical cells for Neurite Length, Mundy Lab (AID 2284214)
# Summary of the method: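 Neurite length in rat primary cortical cultures is imaged after MAP2, synaptophysin and Hoechst staining. Dosing starts DIV 7, ending DIV 12; DMSO serves as negative control and baseline.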
# [9] = CCTE_Mundy_HCI_Cortical_Synap_Neur_Matur_NeuriteSpotCountPerNeuron: CCTE's Synaptogenesis and Neurite Maturation Assay in rat cortical cells for Neurite Spot Count per Neuron Count, Mundy Lab (AID 2284215)
# Summary of the method: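 Developing rat cortical neurons, with glia suppressed by AraC, are exposed to chemicals from DIV 7 to DIV 12. Automated fluorescence imaging of MAP2-labelled neurites and synaptophysin puncta yields a count per neuron, normalised against DMSO wells.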
# [10] = CCTE_Mundy_HCI_Cortical_Synap_Neur_Matur_SynapseCount: CCTE's Synaptogenesis and Neurite Maturation Assay in rat cortical cells for Synapse Count, Mundy Lab (AID 2284218)
# Summary of the method: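 Synapse count per neuron is measured in rat cortical neurons exposed to chemicals between DIV 7 and DIV 12, with glial growth arrested by AraC at DIV 5. Synaptophysin and MAP2 staining is imaged automatically; activity is fitted relative to DMSO.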
# [11] = CCTE_Mundy_HCI_Cortical_Synap_Neur_Matur_NeuriteCount: CCTE's Synaptogenesis and Neurite Maturation Assay in rat cortical cells for Neurite Count, Mundy Lab (AID 2284222);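 also: exposure from day 7 to day 12 in vitro with readout at day 12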
# Summary of the method: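 Rat cortical neurons, 96-well; AraC DIV 5; chemical + media change DIV 7; end DIV 12. Fix PFA/Hoechst, anti-MAP2 + anti-synaptophysin IF. HCI neurite count vs DMSO baseline.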
# [12] = CCTE_Mundy_HCI_Cortical_Synap_Neur_Matur_CellBodySpotCount: CCTE's Synaptogenesis and Neurite Maturation Assay in rat cortical cells for Cell Body Spot Count, Mundy Lab (AID 2284223)
# Summary of the method: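 Chemicals were applied to AraC-treated rat primary cortical cells at DIV 7 and measured at DIV 12. Fixed cells were labelled for MAP2, synaptophysin and nuclei, and high-content imaging gave cell body synaptophysin spot counts per neuron relative to DMSO.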
# [13] = CCTE_Mundy_HCI_hNP1_Pro_ResponderAvgInten: CCTE's Proliferation Assay in human neuroprogenitor cells, Mundy Lab (AID 2284224; active = hit-call score of the fitted dose curve at least 0.9, where 1 is the maximum;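 also: human neural progenitor cells hNP1 derived from WA09 embryonic stem cells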)
# Summary of the method: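 Proliferation was scored as BrdU labelling intensity in human neural progenitors derived from WA09 embryonic cells, measured 26.25 hours after chemical dosing. Activity was fitted relative to DMSO.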
# [14] = UKN2_HCS_IMR90_cell_viability: Viability Assessment in the University of Konstanz (UKN) Leist Lab Neural Crest Cell Migration Assay in human induced IMR90 Pluripotent Stem Cells (UKN2) (AID 2284233);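 also: viability of neural crest cells differentiated from IMR90 iPSC measured by calcein-AM fluorescence imaging; cells exposed to compound for 24 h after a 24 h migration phase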
# Summary of the method: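 Human IMR90-derived neural crest cells were allowed to migrate for 24 h into a cell-free zone, then exposed to test chemicals for 24 h. Calcein-AM and Hoechst staining with high-content imaging gave viability, analysed against DMSO baseline.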
# [15] = TAMU_PeakParms_SingleDonor1434_Chronotropy: Texas A&M University (TAMU) 1.5-hr Human Induced Pluripotent Stem Cell (iPSC)-derived Cardiomyocytes Calcium (Ca+2) Flux Assay for Cardiotoxicity: Chronotropy (changes in peak frequency) (AID 2284217); settings: actives raise or lower the signal
# Summary of the method: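 Beat rate, as mean Ca2+-flux peak frequency, was read from donor 1434 iPSC cardiomyocytes 90 min after exposure to 0.2–100 uM test chemical (0.5% DMSO). Wells that stopped beating were excluded; EC05 from bidirectional DMSO-referenced fitting.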
# [16] = CCTE_Mundy_HCI_hN2_NOG_NeuriteCount: CCTE's Neurite Outgrowth Assay in human hN2 cells for Neurite Count, Mundy Lab (AID 2284219; active = hit-call score of the fitted dose curve at least 0.9, where 1 is the maximum)
# Summary of the method: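 In this morphology assay, hNP1-derived neurons received test chemical 2 h post-plating and were fixed two days later in warm paraformaldehyde/sucrose containing Hoechst 33342. Neurites, labelled by rabbit anti-βIII-tubulin (1:800) and Alexa Fluor-488 (1:500), were counted automatically.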
# [17] = CCTE_Mundy_HCI_hN2_NOG_NeuriteLength: CCTE's Neurite Outgrowth Assay in human hN2 cells for Neurite Length, Mundy Lab (AID 2284220; active = hit-call score of the fitted dose curve at least 0.9, where 1 is the maximum)
# Summary of the method: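 Plate hNP1-derived neurons, then add chemical 2 h later as a 1/10 dilution. Stain with anti-βIII-tubulin then Alexa Fluor-488 secondary, and image automatically to measure neurite length.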
# [18] = CCTE_Mundy_HCI_hN2_NOG_NeuronCount: CCTE's Neurite Outgrowth Assay in human hN2 cells for Neuron Count, Mundy Lab (AID 2284221; active = hit-call score of the fitted dose curve at least 0.9, where 1 is the maximum)
# Summary of the method: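 Read-out is the number of betaIII-tubulin-positive neurons imaged by automated high-content analysis, with DMSO as negative control.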
# [19] = UKN4_HCS_LUHMES_cell_viability: Viability Assessment in the University of Konstanz (UKN) Leist Lab Neurite Outgrowth Assay in human LUHMES cells (UKN4) (AID 2284232)
# Summary of the method: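 Human dopaminergic-model LUHMES neurons were exposed to chemicals for 24 h after a 2-day differentiation. Viability was scored by imaging Hoechst H-33342 staining, with activity fitted in both directions relative to DMSO controls.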
# [20] = TAMU_HCS_1.5hr_SingleDonor1434_Cytotoxicity: Cytotoxicity Assessment using High-content Screening (HCS) Fluorescent Imaging for the Texas A&M University (TAMU) 1.5-hr Human Induced Pluripotent Stem Cell (iPSC)-derived Cardiotoxicity Assay (AID 2284234; active = hit-call score of the fitted dose curve at least 0.9, where 1 is the maximum)
# Summary of the method: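 Human iPSC-derived cardiomyocytes dosed at 0.2, 1, 10, 100 uM final (0.5% DMSO) for 90 min at 37 C. Hoechst 33342-stained nuclei counted by 10x high-content imaging; POD is EC10, a 10% drop in total cell count versus DMSO.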
# Tumor necrosis factor (Homo sapiens), sequence (P01375 whole entry, looked up): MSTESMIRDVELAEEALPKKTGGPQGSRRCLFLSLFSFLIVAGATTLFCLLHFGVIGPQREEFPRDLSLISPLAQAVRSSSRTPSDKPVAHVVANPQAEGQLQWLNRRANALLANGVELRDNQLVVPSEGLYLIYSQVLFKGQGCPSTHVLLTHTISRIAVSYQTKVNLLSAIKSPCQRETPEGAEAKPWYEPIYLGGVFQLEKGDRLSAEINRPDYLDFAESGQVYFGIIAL
smiles,measurement,setting,value
COc1ccc(CCN2CCC(Nc3nc4ccccc4n3Cc3ccc(F)cc3)CC2)cc1,AC50,[1],7.27 µM (active)
same,AC50,[2],3.17 µM (active)
same,AC50,[3],5.84 µM (active)
same,AC50,[4],3.52 µM (active)
same,AC50,[5],3.17 µM (active)
same,AC50,[6],7.19 µM (active)
same,AC50,[7],5 µM (active)
COCCOCCOCCO,outcome,[8],inactive
same,outcome,[9],inactive
same,outcome,[10],inactive
same,outcome,[11],inactive
same,outcome,[12],inactive
same,outcome,[13],inactive
same,outcome,[14],inactive
Clc1cc(Cl)c(-c2c(Cl)c(Cl)cc(Cl)c2Cl)cc1Cl,outcome,[1],inactive
same,outcome,[2],inactive
same,outcome,[3],inactive
same,outcome,[4],inactive
same,outcome,[5],inactive
same,outcome,[6],inactive
same,AC50,[7],2.76 µM (active)
Oc1c(Cl)cc(Cl)c(Cl)c1Cc1c(O)c(Cl)cc(Cl)c1Cl,AC50,[8],13.4 µM (active)
same,AC50,[9],9.95 µM (active)
same,outcome,[15],inactive
same,AC50,[10],13.1 µM (active)
same,AC50,[16],1.42 µM (active)
same,AC50,[17],1.38 µM (active)
same,AC50,[18],1.4 µM (active)
same,outcome,[11],inactive
same,AC50,[12],9.92 µM (active)
same,outcome,[13],inactive
same,AC50,[1],20 µM (active)
same,AC50,[2],0.993 µM (active)
same,AC50,[3],12.6 µM (active)
same,outcome,[4],inactive
same,AC50,[5],2.48 µM (active)
same,AC50,[6],15.2 µM (active)
same,AC50,[7],0.555 µM (active)
same,AC50,[19],18.3 µM (active)
same,AC50,[14],3.18 µM (active)
same,AC50,[20],14.9 µM (active)
CC(C)NCC(O)COc1ccc(CC(N)=O)cc1 (stereo not given),outcome,[15],inactive
C[C@@H]1CCN(C(=O)[C@H](CCCN=C(N)N)NS(=O)(=O)c2cccc3c2NC[C@H](C)C3)[C@@H](C(=O)O)C1,outcome,[1],inactive
same,outcome,[2],inactive
same,outcome,[3],inactive
same,outcome,[4],inactive
same,outcome,[5],inactive
same,outcome,[6],inactive
same,outcome,[7],inactive
C=C(C)C(=O)OCC(CC)(COC(=O)C(=C)C)COC(=O)C(=C)C,outcome,[1],inactive
same,AC50,[2],3.08 µM (active)
same,AC50,[3],25.5 µM (active)
same,AC50,[4],19.7 µM (active)
same,outcome,[5],inactive
same,AC50,[6],19.7 µM (active)
same,AC50,[7],11.2 µM (active)
COCCc1ccc(OCC(O)CNC(C)C)cc1 (stereo not given),outcome,[8],inactive
same,outcome,[9],inactive
same,outcome,[10],inactive
same,outcome,[11],inactive
same,outcome,[12],inactive
CCC(C)c1cc([N+](=O)[O-])cc([N+](=O)[O-])c1OC(=O)OC(C)C (stereo not given),AC50,[1],20 µM (active)
same,AC50,[2],11.1 µM (active)
same,AC50,[3],26.7 µM (active)
same,AC50,[4],30.4 µM (active)
same,AC50,[5],30.7 µM (active)
same,AC50,[6],33.5 µM (active)
same,AC50,[7],8.46 µM (active)
C=C(C)C(=O)OCCOCCOCCOC(=O)C(=C)C,outcome,[1],inactive
same,outcome,[2],inactive
same,outcome,[3],inactive
same,outcome,[4],inactive
same,outcome,[5],inactive
same,outcome,[6],inactive
same,outcome,[7],inactive
